# In the supplement of paper PMC6555819:
# System: THRa homodimer (NR concentration 90 nM)
# Assay: PBM binding z-score (relative to random genomic background probes); higher = stronger binding; sequences stand for … in GC…GCGATTGACAGCGTAGAATGAAGG
# Outline: (§1)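 Regression normalization was applied to scanned fluorescence from custom Agilent 4×180K protein-binding microarrays. Before scanning, arrays were incubated 1 h with ligand-free nuclear receptor dimers, and binding was detected with antibodies against each partner (one per run). Binding z-scores use the random background probes as reference.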
row,Sequence,PBM binding z-score
1,TCTTATAGATCAACAGGAGGTTAAGAAAGATCGA,-0.19
2,TCTGCTAGGTTAACGATGGTCAGCTAATCTGCTA,-1.07
3,GCAGAGAGGTGAAACGCAGGTAACTCAGGGTGGC,0.0883
4,CCTACCGGGCCAAGGTCATTGATCAGTCAAAGCA,2.77
5,TTACCAAGGGGAAGGTCGTTGATCCCTCTGTAGA,-0.636
6,GCGACTGGGGCAAAGGAGGTTACCATAAGGTTGG,0.609
7,GTACCAAGCTGAATAGGTCGTTGATGAGTAGGCG,-0.873
8,GCGACTGGGGCCTCAGCAGGTTACCATAACTTAA,-0.118
9,GCTTGTAGATCGAGGTTAAGAAAGACTAAGCTAA,-0.253
10,CGAACTAGGTCATTGACAGGACAGTTAATAGTAA,0.893
11,TCTTGTAGATCAACAGGAGGTTAAGAACGATCGA,-0.518
12,CCAGACAGGTGAGAAGGTAACCCAGCCTCGATTA,0.455
13,ACTAGCAGGCCAAGTTTGGGTCACTGAAACAAAG,1.29
14,CGCCCAAGGTCAATGCTAGGTCAGTGAAAGCATT,2.72
15,CGTCCAAGGGCAAAGGTCAGTGAAGAGATGACGG,0.298
16,GCTTGTAGATAAAGGTTAAGAAAGACTAAGCTAA,-0.76
17,TTACCAAGGTGGAGGTCGTTGATCCCTCTGTAGA,0.145

# System: VDR:RXRa (NR concentration 270 nM, RXRa partner concentration 90 nM)
# Assay: as above
# Outline: as §1
row,Sequence,PBM binding z-score
1,CCTAGCAGGCCAGGGTCCCTCAAGCATTTCGCTT,-0.596
2,CGTCAAATTTCAAGGTAACGTAACAGAAAGCAGC,0.0191
3,AATACAGAGTCACTAGGCCAGAGTAGGTACGAAT,-0.0941
4,AATACAGGCTCACTAGGCCAGAGTAGGTACGAAT,-0.46
5,TCATATAGGTAAAAGGTGAAAATCGGTGTGGTAA,1.65
6,TGTCAAAGTTCAAAGGTAACATAAGTATCCACAC,5.14
7,AGAGTGAGGTTAAGATCAGGGAAACAGAATACAT,1.62
8,ATAGCAAGGTGATCGTGAGGTCGTTGATACTAAC,2.94
9,TCGAGTAGGTTGCCAATGGGGCATTCAGCTTTCT,-0.316
10,CCGACTGGGGCAGAAAGGTTACCACACCATCCGG,1.15
11,ATCTCTATGTAACCAAGTTCAGTGAATGCCGAAC,2.22
12,AGAATGACGTTATACGTAGATCAGGGAAGAAAGT,-0.532
13,ATATGTAGGTTATCGGGTCATTCCGTTTGCGCAT,3.86
14,GCGTACGGGTCAAAGGTTATAGCATGAATAGAAT,5.59
15,CCACACAGGTGAGAAGGTAACTCAGCCTCGATTA,0.0106
16,CGTCCAAGGTCAAGGTCAGTTAAAGAGACTCGAA,4.83
17,CGAACTAGTTCAGAACAGGACAGTGAAGGATGAT,-0.0284
18,TCATATAAGTAAACAGGTGAAAGTCCGTAAGTTA,1.28
19,TCTAGTTGGTCAAACGTCACACACTCGAAATGCG,0.811
20,AACTCTAGGTAAAGATAGTTCAGTGAATGCAAAT,0.688
21,TCTTATAGATCAACAGGAGGTTAAGAAAGATCGA,1.01
22,TCTGCTAGGTTAACGATGGTCAGCTAATCTGCTA,-0.0905
23,GCAGAGAGGTGAAACGCAGGTAACTCAGGGTGGC,0.186
24,CCTACCGGGCCAAGGTCATTGATCAGTCAAAGCA,3.22
25,TTACCAAGGGGAAGGTCGTTGATCCCTCTGTAGA,0.561
26,GCGACTGGGGCAAAGGAGGTTACCATAAGGTTGG,1.26
27,GTACCAAGCTGAATAGGTCGTTGATGAGTAGGCG,-0.239
28,GCGACTGGGGCCTCAGCAGGTTACCATAACTTAA,-0.529
29,GCTTGTAGATCGAGGTTAAGAAAGACTAAGCTAA,0.413
